Test results from PubChem BioAssay AID1159580 (chemical genetic matrix, 2015).
In all, about 5,500 compounds went through this assay and about 2,000 (36%) were called active. Roughly 18% stayed inconclusive and do not appear here. No stated cut-off is given here; in the data, active means normalized growth mostly below about 0.91 (no sharp cut-off); inconclusive means no clear call, values can overlap the other calls; inactive means mostly above about 0.92. The list shows a part of the results.

Test: chemical genetic growth profiling, strain panel (AID 1159580);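 further: tested at 20 µM; growth read once vehicle control cultures reached saturation at 30 °C; 1 = growth at the plate median or of vehicle wells; lower values mean less growth of the strain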
Conditions: S. cerevisiae deletion strains, growth OD
[1] = locus YBL105C, strain PKC1, hits give low values
[2] = locus YBR135W, strain CKS1, hits give low values
[3] = locus YBR160W, strain CDC28, hits give low values
[4] = locus YDL017W, strain CDC7, hits give low values
[5] = locus YDL028C, strain MPS1, hits give low values
[6] = locus YDL108W, strain KIN28, hits give low values
[7] = locus YDL132W, strain cdc53, hits give low values
[8] = locus YDL214C, strain PRR2, hits give low values
[9] = locus YDR052C, strain DBF4, hits give low values
[10] = locus YDR054C, strain cdc34, hits give low values
[11] = locus YDR477W, strain SNF1, hits give low values
[12] = locus YER123W, strain YCK3, hits give low values
[13] = locus YER133W, strain GLC7, hits give low values
[14] = locus YFL029C, strain CAK1, hits give low values
[15] = locus YFR003C, strain YPI1, hits give low values
[16] = locus YFR028C, strain CDC14, hits give low values
[17] = locus YGR040W, strain KSS1, hits give low values
[18] = locus YGR052W, strain FMP48, hits give low values
[19] = locus YGR092W, strain DBF2, hits give low values
[20] = locus YHR030C, strain SLT2, hits give low values
[21] = locus YHR079C, strain IRE1, hits give low values
[22] = locus YHR082C, strain KSP1, hits give low values
[23] = locus YHR205W, strain SCH9, hits give low values
[24] = locus YIL147C, strain SLN1, hits give low values
[25] = locus YJL095W, strain BCK1, hits give low values
[26] = locus YJL128C, strain PBS2, hits give low values
[27] = locus YJL157C, strain FAR1, hits give low values
[28] = locus YJR066W, strain TOR1 (second series), hits give low values
[29] = locus YJR066W, strain TOR1, hits give low values
[30] = locus YKL048C, strain ELM1, hits give low values
[31] = locus YKL067W, strain YNK1, hits give low values
[32] = locus YKL101W, strain HSL1, hits give low values
[33] = locus YKL203C, strain TOR2, hits give low values
[34] = locus YLR113W, strain HOG1, hits give low values
[35] = locus YLR133W, strain CKI1, hits give low values
[36] = locus YLR403W, strain SFP1, hits give low values
[37] = locus YML070W, strain DAK1, hits give low values
[38] = locus YMR001C, strain CDC5, hits give low values
[39] = locus YMR205C, strain PFK2 (second series), hits give low values
[40] = locus YMR277W, strain FCP1, hits give low values
[41] = locus YNL006W, strain LST8, hits give low values
[42] = locus YNL020C, strain ARK1, hits give low values
[43] = locus YNL183C, strain NPR1, hits give low values
[44] = locus YNL207W, strain RIO2, hits give low values
[45] = locus YNL222W, strain SSU72, hits give low values
[46] = locus YNL307C, strain MCK1 (second series), hits give low values
[47] = locus YOL078W, strain AVO1, hits give low values
[48] = locus YOL136C, strain PFK27, hits give low values
[49] = locus YOR061W, strain CKA2, hits give low values
[50] = locus YOR119C, strain RIO1, hits give low values
[51] = locus YOR231W, strain MKK1, hits give low values
[52] = locus YOR329C, strain SCD5, hits give low values
[53] = locus YPL031C, strain PHO85, hits give low values
[54] = locus YPL153C, strain RAD53, hits give low values
[55] = locus YPL204W, strain HRR25, hits give low values
[56] = locus YPL209C, strain IPL1, hits give low values
[57] = locus YPL256C, strain CLN2, hits give low values
[58] = locus YPR025C, strain CCL1, hits give low values
[59] = locus YPR106W, strain ISR1, hits give low values
[60] = locus YPR111W, strain DBF20, hits give low values
[61] = strain NNK1, hits give low values
[62] = strain TSCII, hits give low values

Measured: normalized growth

O=C(Oc1ccc(C(F)(F)F)cc1[N+](=O)[O-])c1cccc(Cl)c1
inactive: [1] 0.953 | [2] 0.936 | [3] 0.944 | [4] 0.947 | [5] 0.941 | [6] 0.936 | [7] 0.911 | [8] 0.746 | [9] 0.944 | [14] 0.923 | [15] 0.944 | [16] 0.938 | [24] 0.947 | [33] 0.712 | [38] 0.943 | [40] 0.948 | [41] 0.945 | [45] 0.93 | [47] 0.939 | [52] 0.946 | [56] 0.941 | [58] 0.937 | [62] 0.94
active: [10] 0.613 | [11] 0.626 | [12] 0.423 | [13] 0.584 | [17] 0.617 | [18] 0.124 | [19] 0.133 | [20] 0.132 | [21] 0.22 | [22] 0.162 | [23] 0.00246 | [25] 0.141 | [26] 0.132 | [27] 0.638 | [28] 0.248 | [29] 0.134 | [30] 0.623 | [31] 0.645 | [32] 0.662 | [34] 0.21 | [35] 0.556 | [36] 0.0472 | [37] 0.521 | [39] 0.584 | [42] 0.513 | [43] 0.132 | [44] 0.571 | [46] 0.295 | [48] 0.426 | [49] 0.369 | [50] 0.448 | [51] 0.348 | [53] 0.507 | [54] 0.581 | [55] 0.449 | [57] 0.266 | [59] 0.584 | [60] 0.363 | [61] 0.554

Cc1ccc(OCC2SCCN2C(=O)c2ccc(C(F)(F)F)cc2)c([N+](=O)[O-])c1 (stereo not drawn)
inactive: locus YAR019C, strain CDC15, hits give low values 1.01 | [1] 1.01 | [2] 1.01 | locus YBR136W, strain MEC1, hits give low values 1.02 | [3] 1.01 | [4] 1.03 | [5] 1.02 | locus YDL101C, strain DUN1, hits give low values 1 | [6] 1.02 | [7] 1 | [8] 0.998 | [9] 1.02 | [10] 0.986 | locus YDR226W, strain ADK1, hits give low values 1.01 | [11] 0.981 | [12] 0.955 | [13] 0.985 | locus YFL009W, strain cdc4, hits give low values 1.02 | [14] 1.01 | [15] 1.01 | locus YFR019W, strain FAB1, hits give low values 0.97 | [16] 1.01 | [17] 1 | [18] 1.12 | [19] 1.02 | [20] 0.984 | [21] 1.01 | [22] 1.09 | [23] 0.998 | [24] 1.02 | [25] 1.01 | [26] 0.979 | [27] 0.994 | locus YJR016C, strain ILV3, hits give low values 1.01 | [28] 0.927 | [29] 1.06 | [30] 1 | [31] 1 | [32] 0.996 | locus YKL193C, strain SDS22, hits give low values 1.02 | [33] 1.04 | [34] 0.97 | [35] 1 | [36] 0.997 | [37] 0.982 | [38] 1.01 | [39] 1 | [40] 1.02 | [41] 1.02 | [42] 1 | locus YNL161W, strain CBK1, hits give low values 1.01 | [43] 1.06 | [44] 1.02 | [45] 1.01 | [46] 0.993 | [47] 1.01 | [48] 0.965 | [49] 0.978 | [50] 1.05 | [51] 0.955 | [52] 1.02 | [53] 0.992 | [54] 0.987 | [55] 0.99 | [56] 1.01 | [57] 0.962 | [58] 1.01 | [59] 1.01 | [60] 1 | [61] 1.03 | [62] 1
